Compounds with a hit are over-represented: about 10% of the library has one in this group of screens.
ALDH1A1 block – blocks purified human ALDH1A1 activity; 7.3% of 220,000 active; Potency, µM (series often up to 75.3 µM), without a hit: top-dose activity, negative = inhibition, most hits filed as inhibitors; AID 1030; Purified ALDH1A1, NADH fluorescence, propionaldehyde substrate;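 further: potency means the concentration at half of the fitted maximal effect; plate controls were no enzyme wells and a reference inhibitor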
Target sequence (P00352 whole entry, looked up): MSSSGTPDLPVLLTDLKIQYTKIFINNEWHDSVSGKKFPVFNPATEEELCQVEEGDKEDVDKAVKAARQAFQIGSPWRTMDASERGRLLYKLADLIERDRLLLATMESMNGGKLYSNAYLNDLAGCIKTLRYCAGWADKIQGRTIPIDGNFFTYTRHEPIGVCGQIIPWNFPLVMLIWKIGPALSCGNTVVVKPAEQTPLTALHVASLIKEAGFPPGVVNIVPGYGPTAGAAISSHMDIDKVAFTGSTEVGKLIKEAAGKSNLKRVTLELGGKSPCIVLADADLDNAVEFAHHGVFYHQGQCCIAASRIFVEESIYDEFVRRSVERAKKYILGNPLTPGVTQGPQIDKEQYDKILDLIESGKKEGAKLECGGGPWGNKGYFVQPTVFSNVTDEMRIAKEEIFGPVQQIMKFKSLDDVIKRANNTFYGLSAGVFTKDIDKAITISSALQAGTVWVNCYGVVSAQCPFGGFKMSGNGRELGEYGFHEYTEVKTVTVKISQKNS
Lamin A splicing – LMNA splicing modulation. Potency, µM (doses to about 46.1 µM), for the others: at the top dose ratio change, negative = inhibition, most hits filed as inhibitors. 0.01% of 200,000 active. HeLa LMNA splicing GFP/RFP minigene ratio, 48 h. AID 1487; active means well fitted inhibition curve with a large enough effect in the signal ratio, with a control signal flat, not every such curve was filed as active; inconclusive means small, poorly fitted or top-dose-only effect, or effect the other way, or a change in a side signal; the % refers to the signal ratio; further: potency means the concentration at half of the fitted maximal effect
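Read-out is the ratio of GFP to DsRed2 object intensity, acquired by 488 nm laser-scanning cytometry on HeLa lamin A-EGFP minigene reporter cells. Compound incubation 48 hrs at 37 °C in Opti-MEM with 2% FBS; DMSO 0.5% final.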
12-hLO inh – blocks human 12-lipoxygenase activity; P18054; Potency, µM (titrated, usually from 57.1 µM), for the others: top-dose activity change, negative = inhibition, most hits filed as inhibitors; 0.12% of 150,000 active; purified 12-hLO, xylenol orange hydroperoxide absorbance; active means well fitted inhibition curve with a large enough effect; inconclusive means small, poorly fitted or top-dose-only effect; further: potency means the concentration at half of the fitted maximal effect; nearly all actives have a fitted effect of over 55% in size
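Hydroperoxide output read as Fe(III)-xylenol orange absorbance, 573-to-405 nm ratio, after 30 min reaction with 40 uM arachidonic acid. Enzyme: 150 nM purified human 12hLO, 15 min compound preincubation; 25 mM Hepes pH 7.0, room temperature.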
PNC assembly inh – blocks assembly of the perinucleolar compartment | PC3M PTB-GFP, PNC prevalence imaging, 16 h; hits give low values | activity change (PNC), negative = inhibition, % at 10 µM | 3.1% of 140,000 active;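 active means readout at or below -70, meaning at least 70% loss of cells showing the perinucleolar compartment, a nuclear body marking cancer cells; inconclusive means readout between -30 and a set limit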;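 further: plate controls were DMSO wells for no effect and camptothecin positive control wells for full effect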
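Read-out is percentage of cells bearing a perinucleolar compartment, from automated 20x imaging of fixed, Hoechst-stained PC3M PTB-GFP cells. Cells were seeded 4 h, then exposed 16 h to compound (23 nl of library stock) in duplicate plates.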
HPGD block – HPGD (human) dehydrogenase inhibition; purified HPGD, NADH fluorescence kinetic, PGE2 substrate; Potency, µM, inactives show at the top dose activity change, negative = inhibition, most hits filed as inhibitors; 4.3% of 150,000 active; AID 894; further: potency means the concentration at half of the fitted maximal effect
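NADH formation kinetics: reaction with 30 uM PGE2 and 1 mM NAD+ (final), 20 nM enzyme, Tris-HCl pH 8 with Tween 20, after 15 min compound preincubation at room temperature. Fluorescence change, last versus first of five reads.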
Active calls of the source: *; [ ] = remark or other dose. Unless noted, the call rests on the fitted dose curve; in most records, active means well fitted inhibition curve with a large enough effect (not every such curve was filed as active); inconclusive means small, poorly fitted or top-dose-only effect, or another doubt; inactive means no such curve, though single readings can be large or run the other way. Unless noted, on the % scale 0 is the no-effect control and ±100 the full control effect.

Results for COc1cc(NC(=O)Cn2c(=O)ccc3cc(S(=O)(=O)N4CCCC4)ccc32)cc(OC)c1 ?
Lamin A splicing: -9%[46 µM]

How did CCn1c(-c2csc3c2CCCC3)n[nH]c1=S do in these assays?
ALDH1A1 block: inconclusive; Lamin A splicing: -17%; 12-hLO inh: -3%; PNC assembly inh: 33; HPGD block: 25µM*

What do the screens show for `COc1cccc(N2CCN(C3CC(=O)N(c4ccc(Cl)c(Cl)c4)C3=O)CC2)c1` (stereo unspecified)?
ALDH1A1 block: inconclusive; Lamin A splicing: -9%; 12-hLO inh: -6%; PNC assembly inh: 26; HPGD block: -7%

How did N#CCSc1nc2ccccc2c(=O)n1CCCC(=O)NCC1CCCO1 (stereo unspecified) do in these assays?
ALDH1A1 block: 28µM*

How did Cn1c(=O)c2cc(S(=O)(=O)NC(C(=O)NC3CCCCC3)c3ccccc3)ccc2n(C)c1=O (stereo unspecified) do in these assays?
ALDH1A1 block: -7%; Lamin A splicing: 4%; 12-hLO inh: 7%; PNC assembly inh: -5; HPGD block: -10%

How did CCCCC(CC)COCC1CO1 (stereo unspecified) do in these assays?
ALDH1A1 block: 13µM*; 12-hLO inh: 1%; HPGD block: -7%

Results for c1cc(Nc2ncnc3sccc23)cc(-c2nnc3n2CCCCC3)c1 ?
ALDH1A1 block: -7%; Lamin A splicing: inconclusive; 12-hLO inh: -1%; PNC assembly inh: 10; HPGD block: 22µM*

What do the screens show for `COc1ccc(N(C)C(=O)CCn2cnc3onc(-c4ccc(F)cc4)c3c2=O)c(OC)c1`?
Lamin A splicing: -2%[46 µM]

How did CCOC(=O)CSc1nc2ccccc2c(=O)n1CC1COc2ccccc2O1 (stereo unspecified) do in these assays?
ALDH1A1 block: inconclusive; Lamin A splicing: 15%; 12-hLO inh: 3%; PNC assembly inh: -1; HPGD block: -15%

Results for COc1ccc(-c2nc3scc(CCNS(=O)(=O)c4cccs4)n3n2)cc1 ?
Lamin A splicing: -4%[46 µM]

Results for CCOC(=O)c1ccc(N(CC(=O)NC2CCCC2)C(=O)CNC(=O)c2ccco2)cc1 ?
ALDH1A1 block: -8%; Lamin A splicing: 18%; 12-hLO inh: 0%; PNC assembly inh: -85*; HPGD block: -6%

What do the screens show for `CC(=O)C1=C(O)C(=O)N(c2ccc(C(=O)O)cc2)C1c1ccccc1` (stereo unspecified)?
ALDH1A1 block: -4%; Lamin A splicing: 7%; 12-hLO inh: 8%; PNC assembly inh: -7; HPGD block: inconclusive

Results for COC(=O)NC(c1ccccc1)C(C(=O)OC)C(=O)OC (stereo unspecified) ?
ALDH1A1 block: 2%[13.5 µM]

What do the screens show for `O=C(O)CC1CCCc2ccccc2C1O` (stereo unspecified)?
ALDH1A1 block: 5%; Lamin A splicing: -1%; HPGD block: -6%

How did Cc1ccccc1Nc1oc(-c2ccccc2)nc1-c1cccc2ccccc12 do in these assays?
ALDH1A1 block: 25µM*; 12-hLO inh: 1%; HPGD block: -2%

Results for Cc1cc(C)n(CC(=O)N/N=C/c2cc(Br)cc([N+](=O)[O-])c2O)n1 ?
ALDH1A1 block: 20µM*

How did Cc1ccc(O)c(C(=O)c2coc(=N)c(C(=O)NC(C)C)c2)c1 do in these assays?
ALDH1A1 block: inconclusive; Lamin A splicing: -5%; 12-hLO inh: 3%; PNC assembly inh: -23; HPGD block: 18µM*

What do the screens show for `c1ccc(Cc2nn3c(C4COc5ccccc5O4)nnc3s2)cc1` (stereo unspecified)?
ALDH1A1 block: 2µM*; Lamin A splicing: -19%; 12-hLO inh: 1%; PNC assembly inh: inconclusive; HPGD block: 8.9µM*

What do the screens show for `COC(=O)Oc1nsnc1N1CCOCC1`?
ALDH1A1 block: 4µM*; Lamin A splicing: -3%; 12-hLO inh: -16%; PNC assembly inh: 7; HPGD block: 14µM*

How did COc1ccc(CNC(=O)CCSCc2ccccc2Cl)c(OC)c1 do in these assays?
ALDH1A1 block: inconclusive; Lamin A splicing: 4%; 12-hLO inh: -5%; PNC assembly inh: 6; HPGD block: -24%

How did COc1ccc(C2=NCC(CSc3nnnn3C)S2)cc1 (stereo unspecified) do in these assays?
ALDH1A1 block: inconclusive; Lamin A splicing: inconclusive; 12-hLO inh: -5%; PNC assembly inh: 5; HPGD block: -18%

What do the screens show for `NC(=O)c1cc[n+](CC2=C(C(=O)O)N3C(=O)C(NC(=O)C(c4ccccc4)S(=O)(=O)[O-])C3SC2)cc1` (stereo unspecified)?
ALDH1A1 block: inconclusive; 12-hLO inh: 3%; HPGD block: 32µM*

What do the screens show for `CCC(C(=O)NC1CCCC1)N(C(=O)Cn1nnc(-c2ccc(C)o2)n1)C(C)(C)C` (stereo unspecified)?
ALDH1A1 block: inconclusive; Lamin A splicing: -2%; 12-hLO inh: -3%; PNC assembly inh: 7

Results for CNc1cc([N+](=O)[O-])ccc1N/C=C/C(=O)c1cccs1 ?
ALDH1A1 block: inconclusive; Lamin A splicing: -10%; 12-hLO inh: -9%; PNC assembly inh: 51; HPGD block: -17%

Results for COc1ccc(CNC(=O)Cn2c(=O)cc(-c3ccccc3)c3c(C)nn(C)c32)cc1 ?
Lamin A splicing: -7%[46 µM]

What do the screens show for `COc1ccc(C(=O)OCC(=O)NCC2CCCO2)cc1S(=O)(=O)N1CCCc2ccccc21` (stereo unspecified)?
ALDH1A1 block: 8%; Lamin A splicing: 3%[46 µM]

Results for O=C(O)CC(C(=O)O)N1C(=O)/C(=C/c2ccc(-c3nc4ccccc4s3)o2)SC1=S (stereo unspecified) ?
ALDH1A1 block: 10µM*; Lamin A splicing: -17%; 12-hLO inh: -9%; PNC assembly inh: inconclusive; HPGD block: 25µM*

What do the screens show for `CC(=O)c1cc(C(=O)Nc2ccccc2C(=O)O)oc1C`?
ALDH1A1 block: 0.71µM*; Lamin A splicing: 5%; 12-hLO inh: 0%; PNC assembly inh: -9; HPGD block: inconclusive

What do the screens show for `CC(C)CNC(=O)c1ccc(NC(=O)c2cccs2)cc1`?
ALDH1A1 block: -1%; Lamin A splicing: 0%; 12-hLO inh: -1%; PNC assembly inh: -3; HPGD block: 18µM*

Results for N#Cc1c(NC(=O)c2cnccn2)sc2c1CCCC2 ?
ALDH1A1 block: 14µM*; Lamin A splicing: inconclusive; 12-hLO inh: 1%; PNC assembly inh: 7; HPGD block: 28µM*

What do the screens show for `CCc1ccc(N(C)S(=O)(=O)c2ccc3[nH]cc(C(=O)NCCN4CCOCC4)c(=O)c3c2)cc1`?
ALDH1A1 block: 22µM*; Lamin A splicing: -11%; 12-hLO inh: -1%; PNC assembly inh: 16; HPGD block: inconclusive

Results for NNC(=O)c1ccc[n+](CCc2ccccc2)c1 ?
ALDH1A1 block: 1%[13.5 µM]; 12-hLO inh: 3%[11.4 µM]; HPGD block: -7%

Results for Cc1cccc(N2C(=O)CSC23C(=O)N(Cc2cccc(C(F)(F)F)c2)c2ccccc23)c1 (stereo unspecified) ?
Lamin A splicing: 3%[46 µM]

What do the screens show for `CC(C)(C)c1ccc(CN2CCN([C@H](c3ccccc3)c3ccc(Cl)cc3)CC2)cc1`?
ALDH1A1 block: -3%[13.5 µM]; Lamin A splicing: inconclusive; 12-hLO inh: 5%[11.4 µM]; HPGD block: 3%

Source: PubChem BioAssay
